A selection: hits, their analogues and other compounds. The true share with any hit is near 4.3%.
DRD3 antagonist = antagonists of human D3 dopamine receptor; P35462; D3R cells, DiscoveRx beta-arrestin luminescence, antagonist mode; hits give low values; max response, negative = inhibition, %; 360,000 tested, 2.5% active; AID 652054; in the data active = max response below about -50%; inconclusive = no clear call, values can overlap the other calls; note: % is set by controls: 0 for no effect and ±100 for the full control effect
Target sequence (P35462 whole entry, looked up): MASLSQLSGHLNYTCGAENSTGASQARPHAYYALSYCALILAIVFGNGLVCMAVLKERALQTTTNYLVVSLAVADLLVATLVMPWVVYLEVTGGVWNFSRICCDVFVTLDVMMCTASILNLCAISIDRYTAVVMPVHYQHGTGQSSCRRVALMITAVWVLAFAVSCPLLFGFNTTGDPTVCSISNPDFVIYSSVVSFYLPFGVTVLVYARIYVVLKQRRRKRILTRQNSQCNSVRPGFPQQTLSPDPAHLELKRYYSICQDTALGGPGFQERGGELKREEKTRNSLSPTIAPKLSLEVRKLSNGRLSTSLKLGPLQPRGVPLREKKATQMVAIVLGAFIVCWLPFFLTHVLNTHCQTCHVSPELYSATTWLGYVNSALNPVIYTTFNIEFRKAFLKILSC
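Cells expressing the human receptor were seeded at 1500 cells/well, incubated overnight at 37 degrees C in 5% CO2, then exposed to library compounds with dopamine controls for 90 minutes at 37 degrees C before luminescent detection.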
GLP1R ag = GLP-1 receptor (human) agonism. Potency, µM (titrated, usually from 45.6 µM), for inactives: top-dose activation, usual class: activators. HEK293 GLP-1R CRE-luciferase, luminescence, 4-6 h; cells express a hypersensitive GLP-1R form. P43220. 380,000 tested, 0.007% active. AID 624172; note: potency is the fitted concentration of half-maximal effect; % of control where 0% means no effect
GLP-1R inv ag = acts as inverse agonist at human GLP-1 receptor. P43220. HEK293 GLP-1R CRE-luciferase, luminescence, 24 h; GLP-1R form is constitutively active. AID 624417. Potency, µM (doses to about 38.3 µM), for the others: at the highest dose activity change, negative = inhibition, most hits filed as inhibitors. 410,000 tested, 1.6% active; note: potency is the fitted concentration of half-maximal effect; % is set by controls: 0 for no effect and ±100 for the full control effect; nearly all actives have a fitted effect of over 55% in size
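HEK293 cells stably co-expressing constitutively active GLP-1R and a cAMP-responsive luciferase reporter were seeded in DMEM with 10% Nu serum, given compounds after 12 h, and incubated 24 h at 37 deg C. Luminescence was then read.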
DRD3 agonist = agonists of human D3 dopamine receptor; P35462; D3R DiscoveRx beta-arrestin cells, luminescence, 90 min; max activation, %; 410,000 tested, 0.58% active; in the data active = max activation above about 30%; note: 0% is about no effect
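Cells at 1500/well, incubated overnight, then treated with pinned compounds (dopamine as control) for 90 min at 37 degrees C. DiscoveRx reagent added for 30 - 60 minutes at room temperature; luminescence read.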
* = called active by the depositor; u = inconclusive; x = not tested or not shown; ! = a repeat was not active; [ ] = another dose, or the depositor's remark. Unless noted, calls come from the whole dose curve; as a rule, active = well fitted curve in the direction sought with a large enough effect; inconclusive = small, poorly fitted or top-dose-only effect, or another doubt; inactive = no such curve, though single readings can be large; an effect the other way counts as inactive or inconclusive.

SMILES	DRD3 antagonist	GLP1R ag	GLP-1R inv ag	DRD3 agonist
COC(=O)C1=C(C(=O)c2ccccc2)C(c2ccc(OC)c(OC)c2)Nc2nnnn21 (centres undefined)	-75*	-4%	1%	-4
COc1ccccc1NC(=O)Nc1ccc(C(=O)N2CCCCC2)cc1	-9	8%	8.9µM*	-7
Cc1ccc(Cc2cnc(N3C(=N)SC(c4ccccc4)C3=O)s2)cc1 (centres undefined)	-11	-16%	13%	2
NC(=S)NN=C1c2cc(OCCN3CCOCC3)ccc2-c2ccc(OCCN3CCOCC3)cc21	2	-7%	7.9µM*	5
COc1cc(CNC2CCCC2)cc(Cl)c1OCc1ccccc1Cl	19	-21%	8.9µM*	-19
CCOc1ccccc1CN1CCN(CCCc2ccccc2)CC1CCO (centres undefined)	-73*	-1%	u	-21
O=C(CCCOc1ccc(Cl)cc1Cl)N/N=C/c1ccccc1	13	u	-22%	4
COc1ccc(/C=N/Nc2cc(C)nc(-n3nc(C)cc3C)n2)cc1	-2	6%	u	-3
COC(=O)c1c(-c2ccsc2)sc2ccc(-c3cc(OC)c(OC)c(OC)c3)cc12	49	12%	u	53*
O=C1/C(=C\c2ccccc2)CN(C(=O)CCN2CCCCC2)C/C1=C/c1ccccc1	-62*	-4%	u	-8
O=C(NC1CC1)c1ccc2c(c1)N(Cc1ccccc1)CCS2	-8	-1%	8.9µM*	3
CCN(CC)CCNC(=O)c1ccc(NC(C)=O)cc1	17	-5%	1%	0
O=C(Nc1cccc(C(F)(F)F)c1)Oc1ccc(Cl)c2cccnc12	-62*	-1%	13µM*	-30
CCOc1cc2c(c3c1C(c1ccccc1)N(S(=O)(=O)c1ccc(C)cc1)C3)C(=O)C=CC2=O (centres undefined)	-115*	8%	-31%	-17
O=C(O)c1cc(-n2nnnc2SCc2ccc([N+](=O)[O-])cc2)ccc1Cl	-54*	-1%	2%	-7
Cn1cc(CN2CCC(CO)CC2)c(-c2ccc(Oc3ccccc3)cc2)n1	-1	3%	10µM*	-2
COc1ccc(NS(=O)(=O)c2cc(NC(=O)c3ccccn3)ccc2OC)cc1Br	-51*	2%	-9%	-2
O=C(NC(c1ccc(Cl)cc1)c1cccnc1)C1CCN(CCOc2ccc(Cl)cc2Cl)CC1 (centres undefined)	u	-9%	u	-19
O=C1C2CCCCN2C(=O)N1CCCCN1CCN(c2ccc([N+](=O)[O-])cc2)CC1 (centres undefined)	-18	-18%	u	-11
CC(=O)N[C@@H](Cc1ccc(O)cc1)C(=O)O	x	1%	x	1
CCOC(=O)c1ccc(Oc2nc(NC(C)(C)C)nc(N(C)C)n2)cc1	40	3%	7.9µM*	2
COc1nn(-c2ccccc2)c(=O)c(Cl)c1Cl	-64*	-5%	u	-7
CCc1ccc(S(=O)(=O)N(C(=O)Oc2ccccc2)c2ccc3oc(C)c(C(=O)OC)c3c2)cc1	x	x	-24%	-1
CN(c1cccc(NC(=O)c2ccc(Cl)c(S(=O)(=O)Nc3ccccc3)c2)c1)S(C)(=O)=O	53	1%	-7%	52*
CCCCCCSc1ccc(-c2nc3ccc(C)cn3c2NCCCC)cc1OC	5	-1%	u	4
SMILES	DRD3 antagonist	GLP1R ag	GLP-1R inv ag	DRD3 agonist
Cn1c(-c2ccc(Br)cc2)cnc1NCc1cccnc1	-62*	0%	-7%	-3
COC(=O)c1ccc(NC(=O)CCN2CCCCC2)cc1	-52*!	7%	4%	-4
CC(C)(C)c1cc(C(=O)NNC(=O)Nc2cccc(Cl)c2)n(Cc2ccccc2)n1	-16	1%	5µM*	-2
Cc1ccccc1CNC(=O)c1oc2c(c1C)-c1nn(Cc3ccc(Cl)cc3)cc1CC2	x	x	10µM*	0
Cc1ccccc1CN(C)C(=O)COC(=O)c1ccc2[nH]c(C)c(C)c2c1	-4	2%	8.9µM*	2
COc1ccc(NC(=O)c2cc(C3CCCCN3C(=O)C3CCCCC3)on2)c(C)c1 (centres undefined)	-15	-2%	u	0
CSC1=C(C#N)C(=O)NC(c2ccccc2O)S1 (centres undefined)	-7	-2%	-10%	-5
COc1ccc2oc(C(=O)OCC(=O)N3CCCC(C)C3)c(C)c2c1 (centres undefined)	6	6%	u	11
COc1cc(C(=O)O/N=C2\C=CC(=O)C(C)=C2)cc(OC)c1OC	-57*	-7%	0%	-6
COc1cccc(-c2oc3c(c2C(=O)OCCN2CCCCC2)C(O)CCC3)c1 (centres undefined)	-55*	-3%	-13%	-12
CC(=O)c1ccc(NC(=S)NC(NC(=O)c2ccco2)C(Cl)(Cl)Cl)cc1 (centres undefined)	13	-17%	5µM*	-7
C[C@H](CO)N1C[C@H](C)[C@@H](CN(C)S(C)(=O)=O)Oc2c(NC(=O)Nc3ccc(C(F)(F)F)cc3)cccc2C1=O	83	3%	6%	-4
CCOC(=O)c1c(C)[nH]c(N=Nc2ccc(C)cc2)c1C	22	23%	u	10
COc1ccc(OCC(=O)Nc2ccc3c(c2)nc(CN2CCCC2)n3C)cc1	-54*	-3%	u	-14
CCOC1=C2[C@@H](CN(S(=O)(=O)c3ccc(C)cc3)[C@H]2c2ccccc2F)[C@H]2C(=O)N(CC)C(=O)[C@H]2C1	-8	7%	0%	0
COc1ccc2c(CC(=O)Nc3ccc(C)cc3)coc2c1	x	x	0%	-11
O=C(Oc1c(CN2CCOCC2)cc(Cl)c2cccnc12)c1ccccc1F	-85*	9%	u	-21
O=C(CCC(=O)N/N=C/c1cc(Cl)cc(Cl)c1O)NCc1ccccc1	-54*	1%	-22%[7.66 µM]	-7
COC(=O)c1ccc(Cn2c(=O)cc(C)c3c(C)nn(C)c32)cc1	x	x	5%	37*
OCCCn1c(C2CCCN2c2nc(-c3ccc(F)cc3)cs2)nc2cc(Cl)c(Cl)cc21 (centres undefined)	-56*	11%	u	-44
CC(=O)Nc1ccccc1-c1nc2ccccc2n(CC(=O)c2ccc(C)c(C)c2)c1=O	x	x	15%	-20
COc1cnc(-c2ccccn2)nc1Oc1ccccc1	-1	8%	u	-8
CCc1ccc(OCCNC(=O)c2ccccc2SCc2ccc(F)cc2)cc1	16	-2%	8.9µM*	5
Cc1cc(C)c(C#N)c(N2CCN(CCOc3ccc(Cl)cc3)CC2)n1	-78*	5%	u	-24
O=[N+]([O-])c1ccccc1S(=O)(=O)N1CCN(C2CCN(Cc3ccccc3)CC2)CC1	-76*	3%	u	-38
C=CC(=O)Nc1ccc(CN2C(=O)N(c3c(Cl)c(OC)cc(OC)c3Cl)Cc3cnc(NCCCCN(CC)CC)nc32)cc1	-65*	11%	u	-36
O=C(NN1C(=O)c2cc(Br)ccc2NC1c1ccccc1Cl)c1ccncc1 (centres undefined)	-1	-3%	-25%	4
Cc1ccc(-n2ncc(C(=O)NCc3ccc4c(c3)OCO4)c2C2CCN(C(=O)OC(C)(C)C)CC2)c(C)c1	x	x	u	0

Assay outcomes (PubChem BioAssay)
